# Activity calls are given as the source filed them.
# Experiments:
# [1] = test system: Plasmodium falciparum Sir2 (PF13_0152, Sir2A); test: Plasmodium falciparum Sir2A binding compounds – biochemical, small-molecule microarray, 635 nm fluorescence, primary screen (AID 1098); settings: fluorescence 635 nm, higher = more signal;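 also: score merges spot fluorescence intensity with its signal-to-noise ratio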
# [2] = probe aDKK1 binding to arrayed compounds – biochemical, biotinylated probe, 635/667 nm fluorescence, primary screen (AID 1099); settings: small-molecule microarray, higher = more signal;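 also: score merges 667nm spot fluorescence with signal to noise across triplicate slides; reference of the scale not given here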
# [3] = probe aCHRDL2 binding to arrayed compounds – biochemical, biotinylated probe, 635/667 nm fluorescence, primary screen (AID 1100); settings: small-molecule microarray, higher = more signal
# [4] = change in splice reporter luminescence, either direction, cell-based, HEK293, spliceosome inhibition project, primary screen (AID 1101); settings: HEK293 splicing luciferase reporter, 24 h, higher = more signal, called active from +8 up or from −8 down;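 also: HEK293 cells carrying a splicing-competent luciferase reporter gene; test concentration not given here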
# [5] = target: Fibroblast growth factor 10 (Homo sapiens) (UniProt O15520); test: compounds binding fibroblast growth factor 10 – biochemical, small-molecule microarray, 635 nm fluorescence, primary screen (AID 1102); settings: FGF10 binding, fluorescence 635 nm, higher = more signal
# [6] = test system: glycogen synthase kinase-3 (GSK3A per assay name; protocol says GSK3B); test: compounds binding glycogen synthase kinase-3 – biochemical, small-molecule microarray, 635 nm fluorescence, GSK3A, primary screen (AID 1103); settings: fluorescence 635 nm, higher = more signal; also: the record names both GSK3A and GSK3B
# [7] = target: Epidermal growth factor receptor (Homo sapiens) (UniProt P00533); test: compounds binding epidermal growth factor receptor – biochemical, small-molecule microarray, 635 nm fluorescence, primary screen (AID 1104); settings: EGFR binding, higher = more signal;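 also: score merges 667 nm emission intensity with spot signal to noise over triplicate slides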
# [8] = target: Follistatin-related protein 3 (Homo sapiens) (UniProt O95633); test: compounds binding follistatin-related protein 3 – biochemical, small-molecule microarray, 635 nm fluorescence, primary screen (AID 1105); settings: FSTL3 binding, higher = more signal;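 also: score merges emission near 667 nm and signal to noise per printed spot across three slides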
# [9] = target: Dickkopf-related protein 1 (Homo sapiens) (UniProt O94907); test: small molecules binding DKK1 protein – biochemical, small-molecule microarray, 635 nm fluorescence scan, primary screen (AID 1106); settings: higher = more signal;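 also: score merges emission near 667 nm with signal to noise over three replicate slides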
# [10] = test system: Inhibin beta A chain (activin A); test: small molecules binding activin A – biochemical, small-molecule microarray, 635 nm fluorescence scan, primary screen (AID 1107); settings: INHBA, higher = more signal;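 also: mouse activin A protein probed at 4.33 µg/mL on printed slides; score merges bound-protein fluorescence near 667 nm with spot signal-to-noise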
# Sequence of Dickkopf-related protein 1 (Homo sapiens) (O94907 whole entry, looked up): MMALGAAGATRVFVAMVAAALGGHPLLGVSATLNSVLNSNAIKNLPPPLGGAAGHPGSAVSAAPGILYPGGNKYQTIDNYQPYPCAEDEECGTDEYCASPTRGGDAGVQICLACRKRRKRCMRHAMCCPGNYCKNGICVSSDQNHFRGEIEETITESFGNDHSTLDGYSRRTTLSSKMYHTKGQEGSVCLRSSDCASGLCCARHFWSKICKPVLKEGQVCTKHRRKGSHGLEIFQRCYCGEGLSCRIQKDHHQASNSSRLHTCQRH
# Sequence of Epidermal growth factor receptor (Homo sapiens) (P00533 whole entry, looked up): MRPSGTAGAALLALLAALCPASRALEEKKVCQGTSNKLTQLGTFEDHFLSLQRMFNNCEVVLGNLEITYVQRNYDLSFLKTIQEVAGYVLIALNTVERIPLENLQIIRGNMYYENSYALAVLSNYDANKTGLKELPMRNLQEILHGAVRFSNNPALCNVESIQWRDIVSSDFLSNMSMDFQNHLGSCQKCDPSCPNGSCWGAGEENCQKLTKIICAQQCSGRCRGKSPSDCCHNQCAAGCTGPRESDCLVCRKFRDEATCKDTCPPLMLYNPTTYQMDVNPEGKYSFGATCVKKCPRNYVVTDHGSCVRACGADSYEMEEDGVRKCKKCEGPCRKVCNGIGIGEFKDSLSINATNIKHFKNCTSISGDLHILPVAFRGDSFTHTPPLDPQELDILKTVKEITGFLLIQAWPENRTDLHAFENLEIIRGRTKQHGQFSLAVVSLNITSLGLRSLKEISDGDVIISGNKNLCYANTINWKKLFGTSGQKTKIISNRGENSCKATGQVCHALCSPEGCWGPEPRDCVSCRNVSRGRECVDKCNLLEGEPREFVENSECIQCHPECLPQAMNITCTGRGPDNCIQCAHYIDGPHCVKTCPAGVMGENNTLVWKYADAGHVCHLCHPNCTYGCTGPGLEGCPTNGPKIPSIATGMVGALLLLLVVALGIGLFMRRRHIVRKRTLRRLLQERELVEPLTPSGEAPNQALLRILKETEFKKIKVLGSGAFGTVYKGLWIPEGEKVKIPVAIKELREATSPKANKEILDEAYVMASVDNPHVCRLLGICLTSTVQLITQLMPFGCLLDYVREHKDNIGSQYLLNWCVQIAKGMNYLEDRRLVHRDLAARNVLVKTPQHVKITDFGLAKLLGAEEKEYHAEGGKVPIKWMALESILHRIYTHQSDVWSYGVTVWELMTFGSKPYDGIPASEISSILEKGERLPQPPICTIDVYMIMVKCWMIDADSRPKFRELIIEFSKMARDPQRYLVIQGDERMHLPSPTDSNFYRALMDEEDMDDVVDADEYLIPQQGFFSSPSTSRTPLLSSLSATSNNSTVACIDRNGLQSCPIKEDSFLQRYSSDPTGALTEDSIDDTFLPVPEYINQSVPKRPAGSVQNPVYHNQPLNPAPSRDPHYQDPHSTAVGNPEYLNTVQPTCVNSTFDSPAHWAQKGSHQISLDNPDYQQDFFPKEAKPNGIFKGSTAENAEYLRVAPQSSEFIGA
# Sequence of Follistatin-related protein 3 (Homo sapiens) (O95633 whole entry, looked up): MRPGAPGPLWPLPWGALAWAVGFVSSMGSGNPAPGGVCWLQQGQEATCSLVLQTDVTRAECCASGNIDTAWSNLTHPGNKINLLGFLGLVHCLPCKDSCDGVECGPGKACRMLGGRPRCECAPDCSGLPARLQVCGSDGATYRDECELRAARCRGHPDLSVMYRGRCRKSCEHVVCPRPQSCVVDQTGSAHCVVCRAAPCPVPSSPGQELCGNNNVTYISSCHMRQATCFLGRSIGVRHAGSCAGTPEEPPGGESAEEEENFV
# Sequence of Fibroblast growth factor 10 (Homo sapiens) (O15520 whole entry, looked up): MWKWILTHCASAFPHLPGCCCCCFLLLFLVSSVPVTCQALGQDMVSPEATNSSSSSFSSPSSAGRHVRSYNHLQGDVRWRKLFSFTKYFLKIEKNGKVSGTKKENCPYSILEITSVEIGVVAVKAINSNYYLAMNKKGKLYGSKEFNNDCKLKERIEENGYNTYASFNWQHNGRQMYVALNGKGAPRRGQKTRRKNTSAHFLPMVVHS
Compound,composite z-score [1],composite z-score [2],composite z-score [3],z-score [4],composite z-score [5],composite z-score [6],composite z-score [7],composite z-score [8],composite z-score [9],composite z-score [10]
COC(=O)c1c2oc(c1C(=O)OC)C(=O)N[C@H](Cc1ccccc1)Cn1cc(nn1)C1(CCCCC1)NC(=O)N[C@H](CO)CC2,0.569,-0.177,-0.279,-0.168 (inactive),0.495,-0.528,-0.857,-0.409,-0.2,0.116
O=C1OCCC/C=C\[C@H]2OC34C=CCN(Cc5ccccc5)C(=O)[C@H]3N(CCO)C(=O)[C@@H]4C12 (stereo not given in full),1.76,-0.214,0.222,-1.25 (inactive),0.049,0.124,-0.71,-0.579,-0.461,0.765
O=C1O[C@H](c2ccccc2)[C@H](c2ccccc2)N2[C@H]1[C@@H](C(=O)N1CCCCCCC1)[C@]1(C(=O)Nc3ccc(C#CCCO)cc31)[C@H]2c1ccc(O)cc1,2.11,2.97,1.72,-0.547 (inactive),1.67,1.47,1.99,1.74,2.7,1.96
O=C1C2C=CC(C(O)c3ccccn3)N(Nc3ccc([N+](=O)[O-])cc3)C2C(=O)N1c1ccccc1 (stereo not given),1.42,1.01,0.891,0.981 (inactive),0.37,0.377,0.0711,0.55,-0.189,0.522
COCCOC(=O)N1C(=O)[C@@]2(c3cc(C#CCNC(N)=O)ccc31)[C@H](C(=O)Nc1nc3ccccc3s1)[C@H]1C(=O)O[C@H](c3ccccc3)[C@H](c3ccccc3)N1[C@@H]2c1ccc(O)cc1,0.576,0.406,0.774,1.05 (inactive),0.777,1.06,0.195,0.783,0.393,0.719
COC(=O)Cn1c(C(=O)N(C)C)cc2c1C[C@H]1CN(C(=O)c3ccccc3)[C@@](Cc3ccccc3)(C(=O)OC)[C@@H]21,0.272,0.605,0.686,-0.332 (inactive),-0.482,-1.25,0.183,-0.326,-0.578,0.865
CN1C(=O)C2C=CC(C(O)c3cccs3)N(N(c3ccccc3)c3ccccc3)C2C1=O (stereo not given),0.82,0.0508,0.66,2.04 (inactive),0.347,0.347,-0.665,0.602,-0.351,1.27
C=CCNC(=O)[C@@H]1[C@H]2C(=O)O[C@H](c3ccccc3)[C@H](c3ccccc3)N2[C@H](c2ccc(O)cc2)[C@@]12C(=O)N(C(=O)OCCOC)c1ccc(C#CCC(C(=O)OC)C(=O)OC)cc12,0.533,-0.0333,0.0912,0.942 (inactive),1.17,0.611,0.408,1,0.493,0.273
COCCOC(=O)N1C(=O)[C@@]2(c3cc(C#CCCO)ccc31)[C@H](c1ccc(O)cc1)N1[C@H](c3ccccc3)[C@H](c3ccccc3)OC(=O)[C@H]1[C@@H]2C(=O)NC[C@H](O)c1ccccc1,1.16,-0.0668,-0.0755,0.49 (inactive),0.758,0.733,0.0103,0.491,0.143,0.48
O=C1N(Cc2ccccc2)c2ccccc2C[C@@]12N=C(c1ccc(OCCCO)cc1)O[C@H]2c1ccccc1,-0.0351,0.184,0.923,-0.521 (inactive),0.457,0.977,0.282,0.319,-0.648,0.295
O=C1O[C@H](c2ccccc2)[C@H](c2ccccc2)N2[C@H]1[C@@H](C(=O)N1CCN(c3ncccn3)CC1)[C@]1(C(=O)Nc3ccc(C#CC4(O)CCCCCC4)cc31)[C@H]2c1ccc(O)cc1,1.54,0.111,-0.156,-0.262 (inactive),0.989,1,0.241,0.764,0.185,0.0022
O=C1NC(=O)C2C1C=CC(C(O)C1CCCCC1)N2Nc1ccccn1 (stereo not given),0.488,0.174,0.279,1.31 (inactive),0.355,-0.133,0.391,0.402,0.254,1.26
CC(C)(C)OC(=O)CC[C@]1(C(N)=O)N=C(c2ccc(OCCCO)cc2)O[C@H]1c1ccccc1N=[N+]=[N-],0.793,0.929,0.975,-1.24 (inactive),1.5,-0.0657,-0.204,0.0699,-0.307,1.23
C=C(COC)/C(=C/C[C@@H](OC(=O)c1ccncc1)c1ccccc1OCCO)c1cnc2ccccc2c1,0.247,-0.0501,0.0321,0.488 (inactive),1.47,1.29,1.3,1.59,0.651,1.61
CS(=O)(=O)CCOC(=O)C1=CC(CCCO)=CC(C2CC2)N(Cc2sc3ccccc3c2Cl)C=C1C(=O)OCCS(C)(=O)=O (stereo not given),1.38,0.33,0.669,0.385 (inactive),0.705,0.838,-0.0062,0.856,0.018,1.36
C=C(COC)/C(=C/C[C@@H](OC(C)=O)c1cccc(OCCO)c1)c1cnc2ccccc2c1,-0.219,0.15,0.322,-0.302 (inactive),1.56,0.917,1.26,1.55,1.02,1.93

# Source: PubChem BioAssay
